# Assay results reported in article PMC4336329 (PLoS ONE, 2015).
# In all, about 310,000 compounds went through this assay and about 14,000 (4.5%) showed an effect of 50% or more. The effect is printed as a negative number. This is one part of a sample in which strong results are shown more often than they occur.
# Molecular target: human ether-à-go-go-related gene (hERG) potassium channel (human, UniProt Q12809)
# Assay: primary screen, population patch clamp on CHO cells stably expressing hERG; higher = less effect of the substance
# 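Also: peak tail current of the secondary pulse compared with the same well before compound.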
# human ether-à-go-go-related gene (hERG) potassium channel, sequence (Q12809 whole entry, looked up): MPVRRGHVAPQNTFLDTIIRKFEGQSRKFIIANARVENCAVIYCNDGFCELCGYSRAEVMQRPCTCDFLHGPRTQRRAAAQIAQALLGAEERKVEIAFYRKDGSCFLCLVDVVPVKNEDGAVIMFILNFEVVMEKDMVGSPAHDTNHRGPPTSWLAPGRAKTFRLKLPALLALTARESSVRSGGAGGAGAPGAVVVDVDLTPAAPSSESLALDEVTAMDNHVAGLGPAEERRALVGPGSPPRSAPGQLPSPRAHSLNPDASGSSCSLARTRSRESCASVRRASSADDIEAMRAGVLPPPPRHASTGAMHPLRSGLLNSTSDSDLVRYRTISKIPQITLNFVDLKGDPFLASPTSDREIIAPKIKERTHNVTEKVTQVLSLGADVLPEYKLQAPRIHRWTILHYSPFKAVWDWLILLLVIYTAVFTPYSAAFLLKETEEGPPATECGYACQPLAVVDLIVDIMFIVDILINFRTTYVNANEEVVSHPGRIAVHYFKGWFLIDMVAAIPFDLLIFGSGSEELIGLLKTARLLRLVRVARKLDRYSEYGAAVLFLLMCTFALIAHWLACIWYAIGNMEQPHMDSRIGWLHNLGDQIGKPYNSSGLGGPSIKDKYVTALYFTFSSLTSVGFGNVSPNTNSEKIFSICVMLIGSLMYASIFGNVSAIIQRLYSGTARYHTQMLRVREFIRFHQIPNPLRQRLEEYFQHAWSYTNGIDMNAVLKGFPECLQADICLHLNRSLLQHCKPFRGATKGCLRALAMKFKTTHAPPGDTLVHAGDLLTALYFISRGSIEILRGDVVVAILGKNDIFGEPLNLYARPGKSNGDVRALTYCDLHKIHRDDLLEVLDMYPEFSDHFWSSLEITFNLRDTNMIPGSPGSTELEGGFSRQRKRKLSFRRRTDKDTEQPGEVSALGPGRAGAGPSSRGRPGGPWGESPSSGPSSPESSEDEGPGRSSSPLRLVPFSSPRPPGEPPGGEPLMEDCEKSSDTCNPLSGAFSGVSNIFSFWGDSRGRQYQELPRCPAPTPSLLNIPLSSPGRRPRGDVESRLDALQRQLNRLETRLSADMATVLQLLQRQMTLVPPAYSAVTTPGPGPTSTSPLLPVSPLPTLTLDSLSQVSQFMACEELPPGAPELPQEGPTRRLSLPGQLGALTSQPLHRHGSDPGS
row,SMILES,"hERG current change (%, negative = inhibition) at 10uM"
1,CCc1c(C(=O)Nc2cc(C)cc(C)c2)[nH]c(C)c1C(C)=O,12.7%
2,CN(CCCNC(=O)c1nn(C)c2c1CS(=O)(=O)c1ccccc1-2)Cc1ccccc1,-46.9%
3,Cc1nc2ccc(S(=O)(=O)NCC(=O)N3CCc4ccccc4C3)cc2s1,0.862%
4,CC(=O)Nc1ccc(S(=O)(=O)NNC(=O)c2cccc(Br)c2)cc1,15.9%
5,COc1ccc(CN(C)C(=O)Cc2ccc(OC)c(S(=O)(=O)N3CCOCC3)c2)cc1,-20.4%
6,Cc1ccc(C)c(NC(=O)[C@@H]2CCCN2S(=O)(=O)c2ccccc2F)c1,10.9%
7,CCOC(=O)C1CCN(CC(O)COc2ccc(C(=O)CC)cc2)CC1.Cl (centres unmarked),-68.5%
8,COc1ccccc1OCc1cc(C(=O)N2CCCC(OCc3cccnc3)C2)no1 (centres unmarked),-22%
9,O=C(c1ccc(OC2CCN(Cc3ccccc3OC(F)F)CC2)cc1)N1CCCC1,-3.42%
10,COc1ccc(C[C@H]2CN3C(=NC[C@@H]3C(C)C)N2CCNC(=O)c2ccc(C)c(Br)c2)cc1,-79%
11,CCn1cc(S(=O)(=O)Nc2cc(C)ccc2F)cn1,3.63%
12,COc1cc(OC)c(NC(=O)CS(=O)(=O)Cc2nc(-c3ccc(C)cc3)oc2C)cc1Cl,11.5%
13,C=CCN1C(=O)NC(c2ccc(OC)cc2)(C(F)(F)F)S/C1=C(\C#N)c1nnc(N2CCOCC2)n1-c1ccccc1 (centres unmarked),-62.4%
14,COc1ccc(N2CCOCC2)c(NC(=O)c2cccnc2)c1,12.8%
15,COc1ccc(C(=O)NCCC2=CCCCC2)cc1OC,-3.21%
16,CCCc1nnc(NC(=O)c2c(O)c3cccc4c3n(c2=O)CCC4)s1,-2.48%
17,CCOC(=O)c1[nH]c2ccc(Br)cc2c1NC(=O)CNC,-7.67%
18,O=C(Nc1ccc2c(c1)OCO2)C1CCCN(S(=O)(=O)c2cccs2)C1 (centres unmarked),10.7%
19,COc1cc(OC)cc(-c2nnc(SCc3c(F)cccc3Cl)o2)c1,0.324%
20,N/C(=N/[N+](=O)[O-])N1CCN(C(=O)Oc2ccc([N+](=O)[O-])cc2)CC1,-36.5%
21,CCSc1nnc(CNC(=O)C23CC4CC(CC(C4)C2)C3)n1Cc1ccccc1,-5.81%
22,Cc1ccc(NS(=O)(=O)c2ccc(C(=O)NCc3cccnc3)cc2)cc1,-4.14%
23,CC(C)C(NC(=O)c1ccc(C(C)(C)C)cc1)C(=O)NC1=NCCS1 (centres unmarked),-6.13%
24,O=C(O)CNc1nc(Cl)ccc1[N+](=O)[O-],6.24%

row,SMILES,"hERG current change (%, negative = inhibition) at 10uM"
1,Cc1ccc(Cn2c(=N)c(C#N)cc3c(=O)n4cccc(C)c4nc32)cc1,-13%
2,N#Cc1ccccc1NC(=O)COC(=O)C1CCN(C(=O)c2ccc(Cl)cc2)CC1,-62.5%
3,O=c1cc(-c2ccccc2)oc2ccccc12,-4.17%
4,CC1=C(C(=O)OCC(Br)(Br)Br)C(c2cccc([N+](=O)[O-])c2)NC(=O)N1CCCC(=O)O (centres unmarked),-3.03%
5,COC(=O)Oc1ccc(/C=N/NS(=O)(=O)c2ccccc2)cc1OC,21.2%
6,CSc1nc(N)nc(SCCS(=O)(=O)c2ccc(Cl)cc2)c1C#N,-3.5%
7,O=C(c1ccc(N2CCCC2=O)cc1)N1CCN(c2ccccc2Cl)CC1,-12.1%
8,COc1ccc(/C=N/NC(=O)c2ccccc2NC(=O)c2ccco2)c(OC)c1,15.3%
9,CCOC(=O)CCCNC(=O)CCNC(=O)c1ccc(OCC(C)C)cc1,3.61%
10,O=C(c1ccccc1C(=O)N1CCN(c2ccc(F)cc2)CC1)N1CCN(c2ccc(F)cc2)CC1,-73.8%
11,Cc1ccc(/C=C/C(=O)N(Cc2cccs2)C2CCS(=O)(=O)C2)cc1 (centres unmarked),-79%
12,Cc1cccc(N2CCc3c2nc2ccc(Br)cc2c3N)c1.Cl,6.56%
13,CCOC(=O)c1c(CS(=O)(=O)c2ccccc2)n(C)c2cc(Br)c(O)cc12,5.4%
14,CCn1ccnc1CN(C)C(=O)C1CCC(=O)N(Cc2cccc(F)c2)C1 (centres unmarked),-11.9%
15,O=C(CSc1nnc(-c2ccc(S(=O)(=O)N3CCCC3)cc2)o1)NCc1ccco1,-7.57%
16,O=C(NCCCN1CCN(c2ccccc2F)CC1)Nc1ccccc1[N+](=O)[O-],-72.1%
17,O=C(c1cccs1)N1CCC(c2ccccc2)C1 (centres unmarked),-1.16%
18,O=C(CC(SCCO)c1ccc2c(c1)OCO2)c1cccs1 (centres unmarked),-16.7%
19,Cc1cc(C(=O)Nc2sc(C)c(C)c2C#N)c(C)o1,20.6%
20,O=C(c1cccc(NS(=O)(=O)c2cccc(F)c2)c1)N1CCN(c2ccccc2)CC1,-8.41%
21,O=C(Nc1ccc(S(=O)(=O)N2CCOCC2)cc1)c1ccc(Br)o1,-64.8%
22,Cc1cccc(C(=O)NC2CCN(CC(=O)Nc3ccc4c(c3)OCO4)CC2)c1,-57.7%
23,COc1ccc(-c2noc(CSc3nnc(-c4ccccc4)n3C)n2)cc1,-32.8%
24,COc1ccccc1C(=O)N/C(=C/c1ccc(Br)cc1)C(=O)N1CCCC1,-48.9%

row,SMILES,"hERG current change (%, negative = inhibition) at 10uM"
1,CCOC(=O)c1c(CN2CCN(CCO)CC2)n(C)c2cc(Br)c(OC)cc12,-11.3%
2,CC(C)CNC(=O)C(=O)NCC(c1ccc2c(c1)OCO2)N1CCOCC1 (centres unmarked),6.81%
3,Cc1ccc(C)c(NC(=S)NCc2ccccc2)c1,13.8%
4,CCCCC(CC)C(=O)Nc1ccc(C#N)cc1 (centres unmarked),-52.5%
5,COc1cc(CN2CCN(c3cccc(C)c3C)CC2)cc(Br)c1O,-12.6%
6,CC(=O)Nc1ccc(S(=O)(=O)Nc2nc(CN3CCOCC3)nc3sc4c(c23)CCCC4)cc1,-4%
7,O=C1CCNc2c(Cl)cc(Cl)cc21,-2.74%
8,CC(=O)c1ccc(N2CCN(CC(=O)N(C3CC3)C3CCS(=O)(=O)C3)CC2)c(F)c1 (centres unmarked),-12%
9,N=c1c(C(=O)NC2CCCCC2)cc2c(=O)n3ccccc3nc2n1Cc1ccco1,-77%
10,Cn1c2c(c(=O)[nH]c1=O)C(c1ccc(O)cc1)C1=C(N2)c2ccccc2C1=O (centres unmarked),-5.73%
11,Cc1ccc2nc(C)n(-c3ccc(F)cc3)c(=O)c2c1,21.3%
12,COc1ccccc1-c1coc2c(CN3CCCC(C)C3)c(O)ccc2c1=O (centres unmarked),-2.44%
13,Br.C=CCn1c(=N)n(CC(=O)c2ccc(Cl)cc2)c2ccccc21,-36.1%
14,CCc1nc(SCc2ccccc2C#N)n[nH]1,13.4%
15,CCCCNc1nc(-c2ccccc2)nc(-n2ccnc2)n1,12.2%
16,CCOC(=O)c1ccccc1NC(=O)COc1cc(=O)n(CC)c2ccccc12,5.47%
17,CCN(CC)CCN1C(=O)c2ccccc2NC1c1cc(OC)c(OC)c(OC)c1 (centres unmarked),-40.7%
18,C=CCNC(=O)C1CC2Cn3c(nc4cc5ccccc5cc43)C2N1C (centres unmarked),-16.2%
19,CSc1ccc(CCNC(=O)C2CCCN(c3ncnc4c3nc3n4CCCCC3)C2)cc1 (centres unmarked),-61.8%
20,COc1cccc(CN2CCN(CCCc3ccccc3)C(CCO)C2)c1OC (centres unmarked),-48.6%
21,CN(CC(=O)Nc1cccc(F)c1)C(=O)/C=C/c1ccc2ccccc2n1,7.19%
22,COCCn1c(SCC(=O)N2CCOCC2)nc2ccccc2c1=O,-22.3%
23,Cc1csc2nc(CSc3ccc(Cl)cc3)cn12,-27.3%
24,Br.Cn1c(=N)n(CC(=O)c2ccc(Br)cc2)c2ccccc21,-41%

row,SMILES,"hERG current change (%, negative = inhibition) at 10uM"
1,Cc1cc(C)cc(N(CCC#N)C(=O)COC(=O)CCc2c[nH]c3ccccc23)c1,-32.6%
2,O=C(NCC1CCCN1S(=O)(=O)c1cccs1)c1ccccc1 (centres unmarked),16.5%
3,N#Cc1nc(Cc2cccc3ccccc23)oc1NCCCn1ccnc1,-71%
4,CS(=O)(=O)O.Cc1ccc(N(CC2=NCCN2)c2cccc(O)c2)cc1,-51.2%
5,COc1ccc(NC(=O)COC(=O)CCNS(=O)(=O)c2ccccc2)cc1OC,23.2%
6,COc1ccccc1CNC(=O)COc1ccc2c(c1)CCC2,-1.2%
7,Nc1cnc(Nc2ccc(Br)cc2)nc1N.O=S(=O)(O)O,-8.72%
8,c1ccc2nc3c(nc2c1)CCCC3,17.2%
9,O=C(NC1CC1)c1ccc2c(Cl)c3c(nc2c1)CCCC3,-63.7%
10,CCOc1ccc(CNC(=O)CCC(=O)N2Cc3cccc(OC)c3Oc3ncccc32)cc1,-44.3%
11,CS(=O)(=O)c1cccc(C(=O)NCc2ccc(F)cc2)c1,0.5%
12,Cc1c(N2C(=O)CS/C2=N\N=C\c2ccc(Cl)cc2)c(=O)n(-c2ccccc2)n1C,-32.2%
13,COc1ccc(CCN2C(=O)CC(N3CCN(S(=O)(=O)c4ccccc4)CC3)C2=O)cc1 (centres unmarked),-18.7%
14,CCOC(=O)Cn1c(=O)oc2cc(S(=O)(=O)N3CCn4c3nc3ccccc34)ccc21,-56.3%
15,Cc1cc2nc3n(c2cc1C)CC1CC(C(=O)NCc2ccccc2)N(C)C31 (centres unmarked),-31.4%
16,O=C1N(Cc2cccnc2)C[C@@H]2C[C@@H](c3ccc(C(F)(F)F)cc3)N3CCC[C@@]123,-53.9%
17,Br.CCn1c(=N)n(CC(=O)c2ccc(OC)c(OC)c2)c2ccccc21,-13.7%
18,COc1ccc(NC(=O)CCCn2c(=O)c3sccc3n(Cc3ccccc3)c2=O)cc1,-20.8%
19,COCCCNC(=O)c1c(N)n(-c2ccc(S(N)(=O)=O)cc2)c2nc3ccccc3nc12,0.473%
20,CCOC(=O)c1c(CN2CCOCC2)n(-c2ccccc2)c2cc(Br)c(OC)cc12,3.27%
21,COc1ccc(C(=O)NCC(=O)N/N=C/C(C)=C/c2ccccc2)cc1OC,-1.63%
22,C=CCOC(=O)c1ccc(-n2cncn2)nc1,-4.47%
23,CC(=O)N1c2ccc(S(=O)(=O)NCCC(=O)Nc3ccc(OC(F)(F)F)cc3)cc2CC1C (centres unmarked),-13.6%
